# Data as given in PubChem BioAssay.
# Active and inactive are the calls of the source.
# Experiments:
# [1] = anti-His antibody binders, primary screen, artefact control for SMM control protein annotation, biochemical, small-molecule microarray, 635 nm fluorescence (AID 1128); conditions: anti-His Alexa647 antibody binding, higher = more signal;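 also: score merges feature fluorescence with signal-to-noise for each printed compound spot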
# [2] = tested on: Human papillomavirus type 1a E7 protein (residues 1-88); experiment: HPV1a E7 small-molecule binders, primary screen, biochemical, small-molecule microarray, residues 1-88, 635 nm (AID 1129); conditions: small-molecule microarray binding, fluorescence 635 nm; higher = more signal
# [3] = biological target: Focal adhesion kinase 1 (Homo sapiens) (UniProt Q05397); experiment: small-molecule microarray binders of FAK, primary screen, biochemical, 635/667 nm fluorescence, BSA, DTT (AID 1130); conditions: PTK2 binding, 635 nm fluorescence, higher = more signal;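 also: composite of spot emission at 667 nm and signal to noise over triplicate slides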
# [4] = tested on: Fibrinogen (Alexa647-labelled); experiment: fibrinogen binders on compound microarrays, profiling panel, artefact control for SMM control-protein annotation, biochemical, small-molecule microarray, 635/667 nm fluorescence (AID 1131); conditions: fibrinogen-A647 binding fluorescence, higher = more signal;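 also: z-score merges 667 nm fluorescence with per-spot signal-to-noise over triplicate slides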
# [5] = biological target: Follistatin (Homo sapiens) (UniProt P19883); experiment: follistatin binders on small-molecule microarrays, primary screen, biochemical, small-molecule microarray, 635/667 nm fluorescence (AID 1132); conditions: FST binding, 635 nm fluorescence, higher = more signal
# [6] = biological target: Fibroblast growth factor 2 (Homo sapiens) (UniProt P09038); experiment: FGF2 binders on small-molecule microarrays, primary screen, biochemical, small-molecule microarray, 635/667 nm fluorescence (AID 1133); conditions: small-molecule microarray binding, FGF2, fluorescence 635/667; higher = more signal
# [7] = mitochondrial membrane potential change in A549 cells, profiling panel, cell-based, JC-1 fluorescence, basal, 24 h, 100 nL (AID 1138); conditions: higher = more signal;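 also: A549 lung adenocarcinoma cells under basal conditions with no added stimulus; test concentration not given here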
# Lefty1 = Lefty1 binders on small-molecule microarrays, primary screen, biochemical, small-molecule microarray, 635/667 nm fluorescence (AID 1139); conditions: small-molecule microarray binding, fluorescence 635/667; higher = more signal
# [8] = tested on: wheat germ agglutinin (Triticum aestivum), Alexa647-labelled; experiment: wheat germ agglutinin binders on compound microarrays, profiling panel, artefact control for SMM control-protein annotation, biochemical, small-molecule microarray, 635/667 nm fluorescence (AID 1140); conditions: WGA-A647 binding, 635 nm fluorescence, higher = more signal;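 also: score merges 667 nm feature emission with signal to noise over triplicate slides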
# [9] = biological target: Luciferin 4-monooxygenase (Photinus pyralis) (UniProt P08659); experiment: firefly luciferase enzyme inhibitors, primary screen, biochemical, luminescence, purified enzyme, 2006 set (AID 1141); conditions: SteadyGlo luminescence, 30 min, higher = more signal, called active from +8 up or from −8 down;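 also: cell-free assay with purified firefly luciferase at 100 ng per well in PBS; test concentration not given here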
# Sequence of Luciferin 4-monooxygenase (Photinus pyralis) (P08659 whole entry, looked up): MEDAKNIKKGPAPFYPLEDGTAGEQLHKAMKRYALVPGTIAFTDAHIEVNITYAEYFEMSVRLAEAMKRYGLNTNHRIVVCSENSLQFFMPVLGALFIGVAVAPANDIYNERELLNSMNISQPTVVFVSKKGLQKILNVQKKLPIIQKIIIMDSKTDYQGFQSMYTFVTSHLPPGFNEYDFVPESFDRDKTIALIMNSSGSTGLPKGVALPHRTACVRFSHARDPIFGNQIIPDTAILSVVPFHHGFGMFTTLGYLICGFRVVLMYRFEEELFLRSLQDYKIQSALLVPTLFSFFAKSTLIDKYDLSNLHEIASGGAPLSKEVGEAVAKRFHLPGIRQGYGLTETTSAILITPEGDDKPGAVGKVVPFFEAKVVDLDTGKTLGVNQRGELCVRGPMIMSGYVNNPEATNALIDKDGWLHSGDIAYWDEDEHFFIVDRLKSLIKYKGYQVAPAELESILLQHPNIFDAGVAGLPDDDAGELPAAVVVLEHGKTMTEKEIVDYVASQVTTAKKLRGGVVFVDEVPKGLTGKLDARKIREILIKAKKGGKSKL
# Sequence of Fibroblast growth factor 2 (Homo sapiens) (P09038 whole entry, looked up): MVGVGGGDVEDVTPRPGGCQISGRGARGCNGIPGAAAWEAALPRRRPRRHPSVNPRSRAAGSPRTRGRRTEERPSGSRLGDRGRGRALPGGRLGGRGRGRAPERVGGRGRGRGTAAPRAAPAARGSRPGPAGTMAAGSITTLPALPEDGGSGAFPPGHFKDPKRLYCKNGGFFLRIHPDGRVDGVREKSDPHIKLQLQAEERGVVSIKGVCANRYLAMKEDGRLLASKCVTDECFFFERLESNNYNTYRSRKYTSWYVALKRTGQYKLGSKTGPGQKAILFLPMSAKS
# Sequence of Focal adhesion kinase 1 (Homo sapiens) (Q05397 whole entry, looked up): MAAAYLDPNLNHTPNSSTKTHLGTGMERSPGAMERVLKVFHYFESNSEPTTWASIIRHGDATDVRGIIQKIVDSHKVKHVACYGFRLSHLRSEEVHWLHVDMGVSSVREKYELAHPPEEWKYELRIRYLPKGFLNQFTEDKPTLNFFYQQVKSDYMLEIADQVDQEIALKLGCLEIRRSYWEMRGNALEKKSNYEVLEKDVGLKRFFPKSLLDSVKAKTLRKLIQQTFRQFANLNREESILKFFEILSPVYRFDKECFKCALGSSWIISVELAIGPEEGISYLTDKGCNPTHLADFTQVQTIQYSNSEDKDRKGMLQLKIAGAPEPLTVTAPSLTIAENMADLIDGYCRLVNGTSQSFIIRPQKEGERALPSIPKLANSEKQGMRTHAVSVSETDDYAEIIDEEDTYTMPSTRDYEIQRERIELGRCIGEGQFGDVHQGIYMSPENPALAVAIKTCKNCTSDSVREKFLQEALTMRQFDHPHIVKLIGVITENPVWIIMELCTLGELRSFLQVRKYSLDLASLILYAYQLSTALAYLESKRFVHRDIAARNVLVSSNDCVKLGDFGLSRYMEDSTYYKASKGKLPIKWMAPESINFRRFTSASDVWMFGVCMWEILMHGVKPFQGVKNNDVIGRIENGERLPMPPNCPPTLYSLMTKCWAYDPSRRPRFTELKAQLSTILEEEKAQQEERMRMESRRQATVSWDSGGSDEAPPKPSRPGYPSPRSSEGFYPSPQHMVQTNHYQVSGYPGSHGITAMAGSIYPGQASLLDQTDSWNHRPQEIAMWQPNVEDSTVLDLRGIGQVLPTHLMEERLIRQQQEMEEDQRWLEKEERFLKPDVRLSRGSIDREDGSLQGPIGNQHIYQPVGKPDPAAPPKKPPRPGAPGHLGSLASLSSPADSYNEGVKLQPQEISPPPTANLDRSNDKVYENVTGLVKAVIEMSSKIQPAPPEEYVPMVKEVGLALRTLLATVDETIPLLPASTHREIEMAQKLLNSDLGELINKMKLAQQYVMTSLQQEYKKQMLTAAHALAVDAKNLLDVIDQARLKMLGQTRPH
# Sequence of Follistatin (Homo sapiens) (P19883 whole entry, looked up): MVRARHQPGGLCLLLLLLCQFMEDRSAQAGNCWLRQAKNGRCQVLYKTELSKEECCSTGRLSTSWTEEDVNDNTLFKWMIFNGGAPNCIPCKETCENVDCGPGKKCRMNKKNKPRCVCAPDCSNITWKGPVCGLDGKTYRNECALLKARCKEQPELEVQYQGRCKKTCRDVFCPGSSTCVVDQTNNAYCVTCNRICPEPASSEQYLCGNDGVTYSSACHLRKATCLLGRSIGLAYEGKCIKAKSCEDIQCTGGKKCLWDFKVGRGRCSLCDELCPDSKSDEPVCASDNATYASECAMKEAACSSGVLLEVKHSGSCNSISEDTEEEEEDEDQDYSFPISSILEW
smiles,measurement,setting,value
COc1ccc([Si](C)(C)[C@H]2[C@H](CC(=O)N3CCC[C@H]3CO)O[C@@]3(C(=O)N(Cc4cccc(N5CCOC5=O)c4)c4ccccc43)[C@@H]2C)cc1,composite z-score,[1],1.3
same,composite z-score,[2],0.883
same,composite z-score,[3],0.266
same,composite z-score,[4],0.405
same,composite z-score,[5],1.42
same,composite z-score,[6],1.64
same,z-score,[7],1.1
same,composite z-score,Lefty1,1.47
same,composite z-score,[8],0.149
same,z-score,[9],0.526 (inactive)
CC(C)N1CC=CC23O[C@@H]4C=CCOC(=O)[C@@H]4[C@H]2C(=O)N(CCCCCO)[C@@H]3C1=O (stereo not given in full),composite z-score,[1],2.11
same,composite z-score,[2],-0.01
same,composite z-score,[3],0.345
same,composite z-score,[4],-1.86
same,composite z-score,[5],-0.382
same,composite z-score,[6],-0.377
same,z-score,[7],-0.178
same,composite z-score,Lefty1,0.204
same,composite z-score,[8],0.0322
same,z-score,[9],-3.48 (inactive)
C=C(CCCC)/C(=C/C[C@@H](OC(C)=O)c1ccccc1OCCO)c1cc(C(=O)OC)ccc1OC,composite z-score,[1],-0.9
same,composite z-score,[2],-0.2
same,composite z-score,[3],-0.0448
same,composite z-score,[4],0.259
same,composite z-score,[5],0.35
same,composite z-score,[6],0.16
same,z-score,[7],2.6
same,composite z-score,Lefty1,0.384
same,composite z-score,[8],0.0424
same,z-score,[9],-2.02 (inactive)
N#Cc1ccc(C(O)C2C=CC3C(=O)N(c4ccccc4)C(=O)C3N2Nc2ccccc2F)cc1 (stereo not given),composite z-score,[1],2.59
same,composite z-score,[2],1.05
same,composite z-score,[3],0.152
same,composite z-score,[4],0.97
same,composite z-score,[5],0.269
same,composite z-score,[6],0.191
same,z-score,[7],0.0535
same,composite z-score,Lefty1,0.284
same,composite z-score,[8],0.144
same,z-score,[9],1.79 (inactive)
COC(=O)[C@@]1(Cc2ccc(OC)cc2)[C@H]2c3cc(C(=O)N4CCCC4)n(Cc4nc5ccccc5[nH]4)c3C[C@H]2CN1C(=O)c1ccccc1,composite z-score,[1],2.01
same,composite z-score,[2],1.24
same,composite z-score,[3],1.64
same,composite z-score,[4],1.05
same,composite z-score,[5],0.979
same,composite z-score,[6],-0.202
same,z-score,[7],1.92
same,composite z-score,Lefty1,-0.47
same,composite z-score,[8],1.14
same,z-score,[9],1.53 (inactive)
COCCOC(=O)N1C(=O)[C@@]2(c3ccccc31)[C@H](c1ccc(OCCO)cc1)N1[C@H](c3ccccc3)[C@H](c3ccccc3)OC(=O)[C@H]1[C@@H]2C(=O)N1CCc2cc(OC)c(OC)cc2C1,composite z-score,[1],2.41
same,composite z-score,[2],1.2
same,composite z-score,[3],0.85
same,composite z-score,[4],0.958
same,composite z-score,[5],1.3
same,composite z-score,[6],1.38
same,z-score,[7],-0.0272
same,composite z-score,Lefty1,1.35
same,composite z-score,[8],1.17
same,z-score,[9],-0.603 (inactive)
COCCOC(=O)N1C(=O)[C@@]2(c3cc(C#CCCO)ccc31)[C@H](c1ccc(OCCO)cc1)N1[C@H](c3ccccc3)[C@H](c3ccccc3)OC(=O)[C@H]1[C@@H]2C(N)=O,composite z-score,[1],1.3
same,composite z-score,[2],1.2
same,composite z-score,[3],0.711
same,composite z-score,[4],0.837
same,composite z-score,[5],1.04
same,composite z-score,[6],0.752
same,z-score,[7],-0.212
same,composite z-score,Lefty1,0.496
same,composite z-score,[8],0.694
same,z-score,[9],-1.77 (inactive)
O=C1C2C=CC(C(O)c3cc(C(F)(F)F)cc(C(F)(F)F)c3)N(Nc3ccccc3)C2C(=O)N1c1ccccc1 (stereo not given),composite z-score,[1],0.692
same,composite z-score,[2],1.27
same,composite z-score,[3],0.838
same,composite z-score,[4],0.462
same,composite z-score,[5],0.0145
same,composite z-score,[6],-0.601
same,z-score,[7],-0.424
same,composite z-score,Lefty1,0.192
same,composite z-score,[8],0.173
same,z-score,[9],-1.47 (inactive)
CCCCC(=C=CC[C@H](O)c1cccc(OCCO)c1)C[C@H](O)c1ccccn1,composite z-score,[1],0.536
same,composite z-score,[2],-0.0708
same,composite z-score,[3],-0.0538
same,composite z-score,[4],0.538
same,composite z-score,[5],0.346
same,composite z-score,[6],0.257
same,z-score,[7],0.782
same,composite z-score,Lefty1,0.38
same,composite z-score,[8],0.0704
same,z-score,[9],-0.167 (inactive)
O=C(NC1CC1)[C@@H]1c2ccccc2C(=O)N(Cc2cc(F)cc(C(F)(F)F)c2)[C@H]1c1ccc(CO)cc1,composite z-score,[1],1.23
same,composite z-score,[2],-0.454
same,composite z-score,[3],0.315
same,composite z-score,[4],-0.399
same,composite z-score,[5],0.542
same,composite z-score,[6],-0.258
same,z-score,[7],0.739
same,composite z-score,Lefty1,-0.396
same,composite z-score,[8],0.569
same,z-score,[9],-0.124 (inactive)
CN(C)CCCCNC(=O)[C@@H]1C[C@@H]2C(=O)N[C@@H](CCCCN)C(=O)N2[C@@H]1c1ccc(O)cc1,composite z-score,[1],0.253
same,composite z-score,[2],-0.0102
same,composite z-score,[3],-0.0748
same,composite z-score,[4],0.223
same,composite z-score,[5],1.34
same,composite z-score,[6],1.68
same,z-score,[7],-1.38
same,composite z-score,Lefty1,0.896
same,composite z-score,[8],0.857
same,z-score,[9],-0.0213 (inactive)
[N-]=[N+]=NCc1ccccc1[C@@H]1OC(c2ccc(OCCCO)cc2)=N[C@]1(CCS(=O)(=O)c1ccccc1)C(=O)N1CCOCC1,composite z-score,[1],3.06
same,composite z-score,[2],1.24
same,composite z-score,[3],0.531
same,composite z-score,[4],1
same,composite z-score,[5],1.16
same,composite z-score,[6],0.138
same,z-score,[7],-0.191
same,composite z-score,Lefty1,0.186
same,composite z-score,[8],1.24
same,z-score,[9],-1.43 (inactive)
CCCCN1CC=CC23O[C@@H]4C=CCCOC(=O)C4[C@H]2C(=O)N(CCCCCO)[C@@H]3C1=O (stereo not given in full),composite z-score,[1],1.88
same,composite z-score,[2],-0.306
same,composite z-score,[3],0.779
same,composite z-score,[4],-0.905
same,composite z-score,[5],-0.592
same,composite z-score,[6],-0.437
same,z-score,[7],0.976
same,composite z-score,Lefty1,-0.0266
same,composite z-score,[8],0.0604
same,z-score,[9],-0.469 (inactive)
